Measured values: the supplement of paper PMC3334620
The full ranking holds about 33,000 sequences; the median of “E-score (-0.5 to 0.5)” is about -0.016, and the highest 2% start at about 0.31. This is one part of a sample in which the highest values are shown more often than they occur.

What follows are sequences tested against Cst6 (UniProt P40535) (assay: PBM E-score (8-mer binding enrichment) (E-score (-0.5 to 0.5)); higher = stronger / more preferred TF binding). Conditions: protein concentration: 200 nM; construct: GST-DNA-binding domain.
Experimental: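 Universal 'all 10-mer' protein binding microarrays (Agilent AMADID 015681) probed with GST-tagged S. cerevisiae TFs (full-length or DBD) made by in vitro transcription/translation (PURExpress), about 100-200 nM. Bound TF was detected with fluorescent anti-GST. Each ungapped 8-mer (which stands for itself and its reverse complement) is scored by the PBM enrichment score (E-score), a modified Wilcoxon-Mann-Whitney statistic from -0.5 to +0.5, computed with the Universal PBM Analysis Suite. Scale: above 0.35 generally sequence-specific binding.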

Sequence of UniProt P40535 (P40535 whole entry, the tested form may be a part): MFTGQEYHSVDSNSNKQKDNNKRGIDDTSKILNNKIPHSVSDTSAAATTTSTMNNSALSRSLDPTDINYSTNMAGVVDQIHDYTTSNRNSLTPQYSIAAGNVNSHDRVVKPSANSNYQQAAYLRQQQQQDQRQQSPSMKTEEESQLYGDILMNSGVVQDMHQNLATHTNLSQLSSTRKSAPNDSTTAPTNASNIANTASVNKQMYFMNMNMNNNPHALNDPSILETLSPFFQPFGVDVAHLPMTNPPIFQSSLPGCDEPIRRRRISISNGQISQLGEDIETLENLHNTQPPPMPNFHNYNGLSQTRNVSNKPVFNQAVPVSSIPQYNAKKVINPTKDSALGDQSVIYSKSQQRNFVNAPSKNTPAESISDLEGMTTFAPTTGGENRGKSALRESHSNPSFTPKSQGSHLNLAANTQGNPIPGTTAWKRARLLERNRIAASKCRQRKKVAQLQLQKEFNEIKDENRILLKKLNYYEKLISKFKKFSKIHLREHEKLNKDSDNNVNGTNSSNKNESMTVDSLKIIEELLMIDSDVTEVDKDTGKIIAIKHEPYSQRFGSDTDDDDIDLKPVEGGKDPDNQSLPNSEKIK

Row | Sequence | PBM E-score
1 | AGTAATAG | 0.211
2 | ATAAATAA | 0.335
3 | AGCGTCAA | 0.269
4 | TCTCGGCA | -0.0951
5 | GACTATCA | -0.104
6 | ACGCTCCG | -0.119
7 | CAGGCATC | -0.213
8 | CTTTAGAA | 0.0739
9 | CGACGTAC | 0.139
10 | CCCGTCAC | 0.2
11 | CCCGCGGC | 0.109
12 | TCAGGGAA | -0.141
13 | ATTGAGCG | -0.0477
14 | AGCTGCTG | -0.0369
15 | CATTGACC | 0.149
16 | ATATGTCG | 0.185
17 | ACACTACT | 0.0264
18 | AATTCAAA | 0.23
19 | CAATTGTC | 0.0392
20 | AAACGGCC | 0.084
21 | ACATAATC | 0.267
22 | CGTGACGA | 0.386
23 | CCCTAGGA | -0.295
24 | CGTAATTC | 0.309
25 | TCATCACA | 0.252

Row | Sequence | PBM E-score
26 | AATGATAC | 0.316
27 | AGTGATGC | 0.317
28 | TAGGCTGA | -0.0803
29 | CAGGGCGA | -0.00562
30 | ATTGACGC | 0.265
31 | ATGCGTCC | -0.213
32 | GACGTTAC | 0.315
33 | CCCTAACA | 0.127
34 | GCAGCCGA | -0.053
35 | GAACAAAA | 0.186
36 | ACGCTATC | 0.093
37 | ATTGCTCC | -0.0682
38 | GGCCCTCA | -0.266
39 | ACGTAATA | 0.482
40 | ACAAGAAA | 0.237
41 | CCTAGCTA | -0.162
42 | GGCATCAC | 0.227
43 | AAGCTATG | -0.0495
44 | CACCGTTC | -0.0919
45 | ATTACAAC | 0.226
46 | AATTACGT | 0.462
47 | GATCGGAC | -0.0973
48 | CCACGGCA | 0.235
49 | GTACGTGA | 0.108
50 | GCATAATA | 0.227

Row | Sequence | PBM E-score
51 | GGGCTGGA | -0.295
52 | CTCCGCAC | -0.0765
53 | GCGGTGCC | -0.0111
54 | AAAAATTA | 0.333
55 | CGCTGACC | -0.0695
56 | ACGGCGCG | 0.381
57 | GGGAAGAA | -0.0773
58 | GTCAGTGA | 0.308
59 | CTCCAGAC | -0.158
60 | CCGTGACG | 0.417
61 | AATTGTCG | 0.0471
62 | AACTGAGC | -0.152
63 | TCGCGACA | -0.202
64 | AGAACAAG | 0.113
65 | ATATCATA | 0.315
66 | AAATTACG | 0.336
67 | AATGATTC | 0.225
68 | AATAAGAT | 0.232
69 | GATTTCAA | -0.0222
70 | CCGCGTCC | 0.099
71 | GGAAATCA | 0.0954
72 | ACGTCGAG | -0.115
73 | ACGGTTCC | -0.0941
74 | ATTGTTAG | 0.129
75 | AGGAGACA | -0.0509

Row | Sequence | PBM E-score
76 | AATATGAG | 0.132
77 | ACGGCAAA | 0.28
78 | CATGATGG | -0.0379
79 | GCCGATAC | -0.136
80 | ACATCTGC | -0.0513
81 | AAATGGCG | 0.142
82 | AGACAACA | 0.0611
83 | ATATGACC | 0.108
84 | GGGATGTA | -0.0844
85 | ACCCTTCG | -0.0964
86 | AACGTCGT | 0.0196
87 | CAATGATC | 0.095
88 | AGCGGAAT | -0.0286
89 | AATTATGA | 0.359
90 | AATATTAA | 0.334
91 | ACCGTCAT | 0.418
92 | ATGTCATA | 0.442
93 | CCATAGCG | -0.0739
94 | CGTCAACA | 0.407
95 | ATTGTTAC | 0.348
96 | AGGGCACT | -0.0161
97 | ATACCACG | 0.128
98 | CATATTAC | 0.261
99 | GCGCCAAA | -0.042
100 | CAGCTGCC | -0.146

Row | Sequence | PBM E-score
101 | TAATATCA | 0.319
102 | GACAGAAC | 0.0521
103 | CGATGAAC | -0.0118
104 | CTAATGGA | -0.085
105 | CGATGAAG | 0.0389
106 | CTTGCAGA | -0.138
107 | ACCAACTC | -0.0108
108 | AATTCGTA | 0.252
109 | CCGGATCC | -0.199
110 | AGTGACGC | 0.438
111 | AAGCACGT | 0.0741
112 | CCGTAATC | 0.0889
113 | ACGTAACA | 0.386
114 | GCGTCACC | 0.448
115 | AACGTCGG | -0.174
116 | GAACGTCC | 0.0008
117 | ATATCATG | 0.19
118 | TGTGGAAA | 0.186
119 | CTATTTAA | -0.0505
120 | TAACTACA | 0.0421
121 | ATATTCGA | -0.111
122 | CGAAATCA | 0.269
123 | CATTTAGA | 0.136
124 | CCAGGGCC | -0.39
125 | CATTCCAG | -0.0492

Row | Sequence | PBM E-score
126 | ACGTAAGT | 0.422
127 | AGAAAAAT | 0.17
128 | CTACATAA | -0.0447
129 | ACATCATC | 0.462
130 | ATAAGCTC | -0.0286
131 | GACGTGAC | 0.394
132 | AAGCGTCC | -0.0893
133 | CCTGTGGC | -0.117
134 | ATCATCAT | 0.355
135 | GTCAATGA | 0.235
136 | CGACCGGA | -0.305
137 | ACGCTGCT | -0.22
138 | CACACGGC | 0.293
139 | CGCAGTAG | -0.101
140 | CATCCTAC | -0.0877
141 | ACGGCGCT | 0.251
142 | GTGCATCA | 0.0738
143 | CCCGGTGC | -0.264
144 | AGGTCATA | 0.168
145 | GGTCATAC | 0.151
146 | CCGTAACG | -0.0115
147 | AAAACCGA | 0.0246
148 | CATCTAGA | 0.019
149 | ACATCAGA | 0.16
150 | TCTCATCA | 0.181

Row | Sequence | PBM E-score
151 | ACTCATAG | 0.152
152 | TACCGTCA | 0.345
153 | AGGGGCCC | -0.101
154 | GAGTTTCC | -0.137
155 | GTCGTCGA | -0.00727
156 | AATGCCGG | -0.0561
157 | CGGACGCA | -0.0966
158 | ACACGGAC | -0.00107
159 | GTCTTAAC | 0.14
160 | ATCGACCA | -0.228
161 | TACATCAA | 0.283
162 | ATGACGCG | 0.463
163 | ATGTTGGC | -0.0418
164 | CGGTCATA | 0.298
165 | CCGCAGCA | 0.0617
166 | GATGATCC | 0.00428
167 | CTTCCTTC | -0.24
168 | AAATGACT | 0.0956
169 | AGCGCCGC | 0.309
170 | CACCTGGA | -0.135
171 | GACGACGC | 0.074
172 | GCACGCAA | -0.0783
173 | CTGACAGC | -0.148
174 | TGATGACA | 0.368
175 | TAACCTAA | 0.158

Row | Sequence | PBM E-score
176 | TATGATGA | 0.337
177 | GAGTCCGA | -0.0585
178 | AAGTGACG | 0.45
179 | CACACAGG | 0.0469
180 | ATTGACAG | 0.0614
181 | GAAAGGTC | -0.196
182 | GAAGCTGC | -0.117
183 | CGGCGCGC | 0.242
184 | AAGTAATC | 0.179
185 | TACGTCAA | 0.484
186 | AAACGTAG | -0.0946
187 | GAAAGCGC | -0.00012
188 | GCTATGAC | 0.332
189 | AAATACAA | 0.321
190 | CGTCACGC | 0.441
191 | ATGCGTCA | 0.444
192 | CCTTGGCA | -0.209
193 | ACAATAGC | -0.178
194 | CTGCGGCA | 0.182
195 | ACGCCGCT | 0.233
196 | ATCCAATA | 0.222
197 | GTCATGCA | 0.36
198 | AATAATAA | 0.313
199 | CTACCTAG | -0.231
200 | GCCATCAC | 0.0711

Row | Sequence | PBM E-score
201 | ACGTAAAA | 0.354
202 | AGTCACCA | 0.0433
203 | CTTTGTTC | 0.126
204 | CGTACGTC | 0.31
205 | AAATGATC | 0.0366
206 | ATGTAATA | 0.415
207 | ATGACAGA | 0.243
208 | AATATATA | 0.239
209 | ATAATGGA | 0.109
210 | ATCTCTCG | -0.0585
211 | CAACGTCG | 0.0638
212 | ATCACTTA | 0.194
213 | ATTGCCTA | -0.141
214 | CATTGTCC | -0.0804
215 | AAGGAGGG | -0.0908
216 | GTATGACA | 0.323
217 | CGCGGCAC | 0.324
218 | AATAATTA | 0.325
219 | CGGAAATA | 0.155
